TDP1 cell noCPT – qHTS for Inhibitors of human tyrosyl-DNA phosphodiesterase 1 (TDP1): qHTS in cells in absence of CPT; DT40 Tdp1-/- hTDP1 cells, no CPT, ATP luminescence, 48 h; Potency, µM (highest dose often 46.2 µM), without a hit: at the top dose activity change, negative = growth inhibition, usual class: inhibitors; 420,000 tested, 15% active; AID 686978, 2013; further: potency means the concentration at half of the fitted maximal effect; on the % scale 0 is the no-effect control and ±100 the full control effect; nearly all actives have a fitted effect of over 55% in size
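DT40 Tdp1-/-;hTDP1 cells, no CPT (DMSO vehicle only), 400 cells/well; compounds pin-transferred; ≥48 hr, 37 °C; CellTiter-Glo 30 min RT dark, luminescence read.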
HepG2 viability – counter-screen for TGF-b inhibitors: cytotoxicity in HepG2 cells; HepG2 CAGA-GFP viability, ATP luminescence, 18 h; Potency, µM (titrated, usually from 46.1 µM), for the others: at the top dose activity change, negative = cytotoxicity, hits mostly cytotoxic; 410,000 tested, 0.76% active; AID 588856; further: potency means the concentration at half of the fitted maximal effect
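HepG2 CAGA-GFP cells (1000/well, DMEM with 1% FBS) received compound, then TGF-beta at 500 pg/mL final, and were incubated 18 hours at 37 degrees C. Viability was read by CellTiter-Glo luminescence. Media-only wells were set as complete cell-killing and DMSO as no toxicity.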
TGFb inhibitor – inhibitors of TGF-b signaling | 410,000 tested, 1.2% active | AID 588855 | HepG2 CAGA-GFP TGF-b/SMAD3 reporter, GFP fluorescence, 18 h; TGF-beta stimulated, 500 pg/mL final | Potency, µM (highest dose often 46.1 µM), for the others: at the highest dose activity, negative = inhibition, actives largely listed as inhibitors; further: potency means the concentration at half of the fitted maximal effect; on the % scale 0 is the no-effect control and ±100 the full control effect; nearly all actives have a fitted effect of over 65% in size
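Smad-responsive CAGA-GFP expression was quantified in HEPG2 cells exposed to compounds and 500 pg/mL final TGF-beta for 18 h at 37 degrees C; unstimulated wells defined full inhibition.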
DT40 TDP1 CPT – DT40-hTDP1 cell growth loss with CPT; chicken DT40 Tdp1-/-;hTDP1 cells + 20 nM CPT, ATP luminescence, 48 h; Potency, µM (top dose mostly 46.2 µM), inactives show top-dose activity change, negative = growth inhibition, most hits filed as inhibitors; 420,000 tested, 12% active; further: potency means the concentration at half of the fitted maximal effect; on the % scale 0 is the no-effect control and ±100 the full control effect; nearly all actives have a fitted effect of over 55% in size
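Chicken DT40 Tdp1-/- cells stably complemented with human TDP1 were seeded at 400 cells/well in medium containing 20 nM camptothecin, exposed to pin-transferred compounds, and grown at 37 °C for at least 48 hr. Viability was read as ATP luminescence.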
IL1B secr inh – blocks inflammasome-driven IL-1 beta release | THP-1 LPS/ATP IL-1B secretion, AlphaLISA, 16 h; hits give low values | activity change, % at 57.5 µM | 360,000 tested, 4.7% active; in the data active means activity change below about -50%; inconclusive means mostly about -30% to -49%; further: on the % scale 0 is the no-effect control and ±100 the full control effect
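THP-1 cells pretreated 1 hr with compounds (up to 57.5 uM final), then stimulated with LPS (250 ng/mL final) plus ATP (1.25 mM final); secreted IL-1B measured by AlphaLISA after 16 hr, decreased signal indicating inhibition.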
TDP1 block – blocks human tyrosyl-DNA phosphodiesterase 1; Q9NUW8; recombinant TDP1, AlphaScreen DNA substrate cleavage; Potency, µM (top dose mostly 130 µM), inactives show at the top dose activity change, negative = inhibition, usual class: inhibitors; 350,000 tested, 0.28% active; AID 485290; further: potency means the concentration at half of the fitted maximal effect; on the % scale 0 is the no-effect control and ±100 the full control effect; nearly all actives have a fitted effect of over 40% in size
Target sequence (Q9NUW8 whole entry, looked up): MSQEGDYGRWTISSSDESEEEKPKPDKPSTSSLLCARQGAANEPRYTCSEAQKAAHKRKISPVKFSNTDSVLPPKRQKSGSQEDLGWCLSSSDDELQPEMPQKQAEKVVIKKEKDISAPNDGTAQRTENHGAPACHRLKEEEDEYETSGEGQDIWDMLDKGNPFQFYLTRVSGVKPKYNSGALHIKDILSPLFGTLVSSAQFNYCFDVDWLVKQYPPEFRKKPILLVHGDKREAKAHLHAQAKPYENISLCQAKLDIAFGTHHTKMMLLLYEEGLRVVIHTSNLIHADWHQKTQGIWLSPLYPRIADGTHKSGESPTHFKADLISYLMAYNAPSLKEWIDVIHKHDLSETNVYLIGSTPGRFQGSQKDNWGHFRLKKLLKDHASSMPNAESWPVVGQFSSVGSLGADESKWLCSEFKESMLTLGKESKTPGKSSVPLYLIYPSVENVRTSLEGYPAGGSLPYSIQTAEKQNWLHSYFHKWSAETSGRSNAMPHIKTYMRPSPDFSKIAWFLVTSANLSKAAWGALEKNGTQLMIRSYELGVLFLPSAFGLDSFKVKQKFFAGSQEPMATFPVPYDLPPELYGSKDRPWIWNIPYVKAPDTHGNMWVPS
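Recombinant human Tdp1 (E. coli-expressed, 1 nM final) preincubated with compounds 15 min at room temperature, then 5'-biotin/3'-phosphotyrosine-FITC DNA substrate (15 nM final) added for 5 min. AlphaScreen beads (10 ug/ml final) added 10 min; cleavage lowers signal.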
Active calls of the source: *. Hits are enriched below; roughly 18% of the tested compounds scored in any of these assays. Unless noted, the call rests on the fitted dose curve; in most records, active means well fitted curve in the direction sought with a large enough effect; inconclusive means small, poorly fitted or top-dose-only effect, or another doubt; inactive means no such curve, though single readings can be large; an effect the other way counts as inactive or inconclusive.

Results for CC(=O)CSc1nc2cc3c(cc2cc1C#N)OCCO3 ?
TDP1 cell noCPT: inconclusive; HepG2 viability: -16%; TGFb inhibitor: 16%; DT40 TDP1 CPT: 15µM*; IL1B secr inh: -3; TDP1 block: 5%

Results for Cn1c(=O)c2cc(NC(=O)OCCF)ccc2n1Cc1cccc(C(F)(F)F)c1 ?
TDP1 cell noCPT: 23µM*; HepG2 viability: -16%; TGFb inhibitor: -12%; DT40 TDP1 CPT: 23µM*; IL1B secr inh: -14

Results for CN(C)c1ccc(NC(=O)CN2C(=O)c3ccccc3Sc3ccc(C(=O)N4CCCC4)cc32)cc1 ?
TDP1 cell noCPT: inconclusive; HepG2 viability: -11%; TGFb inhibitor: -11%; DT40 TDP1 CPT: inconclusive; TDP1 block: 8%

What do the screens show for `Cn1c(CSCc2ccc(Cl)c(Cl)c2)nnc1SCC(=O)Nc1nccs1`?
TDP1 cell noCPT: 18µM*; HepG2 viability: -9%; TGFb inhibitor: inconclusive; DT40 TDP1 CPT: 26µM*; IL1B secr inh: -9; TDP1 block: 0%

Results for CCOC(=O)CSC1=C(C#N)C(c2ccccc2OCC)C(C#N)C(=O)N1 (centres undefined) ?
TDP1 cell noCPT: 18µM*; HepG2 viability: -1%; TGFb inhibitor: 2%; DT40 TDP1 CPT: 15µM*; IL1B secr inh: 4; TDP1 block: 7%

How did O=C(Nc1cc(C(F)(F)F)ccc1N1CCCCC1)c1ccc(Br)o1 do in these assays?
TDP1 cell noCPT: inconclusive; HepG2 viability: -12%; TGFb inhibitor: 16%; DT40 TDP1 CPT: 18µM*; IL1B secr inh: -4; TDP1 block: -8%

What do the screens show for `Cc1cc(C)cc(NC(=O)COc2cccc3c(=O)n(C)ccc23)c1`?
TDP1 cell noCPT: inconclusive; HepG2 viability: -22%; TGFb inhibitor: inconclusive; DT40 TDP1 CPT: inconclusive; TDP1 block: -5%

What do the screens show for `CCc1ccc(CN(C)C(=O)c2cc(S(=O)(=O)N3CCN(CC)CC3)ccc2Cl)cc1`?
TDP1 cell noCPT: 18µM*; HepG2 viability: -20%; TGFb inhibitor: -29%; DT40 TDP1 CPT: inconclusive; IL1B secr inh: -67*; TDP1 block: 1%

What do the screens show for `Cc1ccc(S(=O)(=O)N/N=C/c2cc(Br)c(C)o2)cc1`?
TDP1 cell noCPT: inconclusive; HepG2 viability: 8%; TGFb inhibitor: -4%; DT40 TDP1 CPT: 16µM*; IL1B secr inh: 12; TDP1 block: -1%

Results for O=C(CSc1ncnc2sc(-c3ccccc3)cc12)NC1CCS(=O)(=O)C1 (centres undefined) ?
TDP1 cell noCPT: 15µM*; HepG2 viability: -5%; TGFb inhibitor: -14%; DT40 TDP1 CPT: -52%; IL1B secr inh: -66*; TDP1 block: 1%

What do the screens show for `CCOC(=O)c1c(NC(=O)c2ccc(S(=O)(=O)N3CCOCC3)cc2)sc2c1CC(C)(C)NC2(C)C`?
TDP1 cell noCPT: inconclusive; HepG2 viability: -7%; TGFb inhibitor: 0%; DT40 TDP1 CPT: inconclusive; IL1B secr inh: 8; TDP1 block: 4%

Results for CCc1ccc(NC(=O)c2ccc(F)c(S(=O)(=O)NCc3ccc(Cl)c(Cl)c3)c2)cc1 ?
TDP1 cell noCPT: inconclusive; HepG2 viability: -61%; TGFb inhibitor: inconclusive; DT40 TDP1 CPT: inconclusive; TDP1 block: 5%

What do the screens show for `Cc1ccc(C)c(CN2CCC(CNC(=O)Nc3ccc(Cl)cc3)CC2)c1`?
TDP1 cell noCPT: inconclusive; HepG2 viability: 2%; TGFb inhibitor: 0%; DT40 TDP1 CPT: 21µM*; IL1B secr inh: -95*

How did Cc1ccc(-n2ncc3c(NCCCn4ccnc4)ncnc32)cc1 do in these assays?
TDP1 cell noCPT: -23%; HepG2 viability: -19%; TGFb inhibitor: 3%; DT40 TDP1 CPT: -3%; TDP1 block: 13%

What do the screens show for `COc1ccc(-c2nc3ccc(C)cn3c2Cc2ccccc2)cc1OC`?
TDP1 cell noCPT: 23µM*; HepG2 viability: -43%; TGFb inhibitor: inconclusive; DT40 TDP1 CPT: 18µM*; IL1B secr inh: inconclusive

What do the screens show for `CS(=O)(=O)c1ccc(Cl)c(NC(=O)CCN2C(=O)NC3(CCCC3)C2=O)c1`?
TDP1 cell noCPT: 10%; HepG2 viability: 7%; TGFb inhibitor: 14%; DT40 TDP1 CPT: 20%; IL1B secr inh: 6; TDP1 block: -1%

What do the screens show for `COc1ccc(CN(C)CC(=O)Nc2cc3oc4ccccc4c3cc2OC)c(OC)c1`?
TDP1 cell noCPT: 10µM*; HepG2 viability: -3%; TGFb inhibitor: inconclusive; DT40 TDP1 CPT: 13µM*; IL1B secr inh: -11; TDP1 block: 2%

Results for COc1cc2nc(N(CCCN(C)C)C(=O)c3ccc(S(=O)(=O)N4CCc5ccccc54)cc3)sc2cc1OC ?
TDP1 cell noCPT: 16µM*; HepG2 viability: -33%; TGFb inhibitor: -13%; DT40 TDP1 CPT: inconclusive; IL1B secr inh: -101*

What do the screens show for `Cc1cccc(C)c1N1C(=O)CC(Sc2ccccc2N)C1=O` (centres undefined)?
TDP1 cell noCPT: inconclusive; HepG2 viability: 3%; TGFb inhibitor: -3%; DT40 TDP1 CPT: inconclusive; IL1B secr inh: 15

What do the screens show for `Cn1ccnc1SCC(=O)c1cccc(C(F)(F)F)c1`?
TDP1 cell noCPT: -21%; HepG2 viability: -12%; TGFb inhibitor: -18%; DT40 TDP1 CPT: -2%; IL1B secr inh: -7; TDP1 block: -10%

What do the screens show for `CCCCN1C(=S)SC(C)(C)C1/[N+]([O-])=C/c1ccc(S(=O)(=O)NC)cc1` (centres undefined)?
TDP1 cell noCPT: 2%; HepG2 viability: 4%; TGFb inhibitor: inconclusive; DT40 TDP1 CPT: 4%; IL1B secr inh: -19; TDP1 block: 4%

Results for COc1cccc(-c2cccc3c2NC(=O)C3(C)Cc2ccccc2F)c1 (centres undefined) ?
TDP1 cell noCPT: -28%; HepG2 viability: -6%; TGFb inhibitor: 1%; DT40 TDP1 CPT: -30%; IL1B secr inh: 84

Results for COc1ccc(N2CCN(CC(=O)NC(=O)NC(C)(C)C)CC2)cc1 ?
TDP1 cell noCPT: 0%; HepG2 viability: -23%; TGFb inhibitor: -9%; DT40 TDP1 CPT: 0%; IL1B secr inh: 14; TDP1 block: 6%
